Laboratory results reported in PubChem BioAssay (NCI).
Values joined by “and” are separate entries in the source; they are usually repeats but may differ in a detail not shown here. Equal entries are not always repeated. Compounds without any hit were thinned out: in the full panel of roughly 83,000, 20% have a hit.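 48-hour exposure, single concentration, 96-well plates; percent growth endpoint where 0 means no net growth. Active: below 10.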 Active and inactive are the calls of the source.

Test system: HL-60(TB) leukemia
Assay: NCI-60 one-dose screen, 48 h (100 = growth as untreated, 0 = no growth, -100 = all killed)
Details: 10 µM unless noted

Compound | growth
Oc1cccc2ccc(-c3nnc(SCc4ccc(O)c5ncccc45)o3)nc12 | 13.7% (inactive)
CC1OC(O[C@@H]2C(O)C(CO)OC(O[C@H]3COC(O[C@H]4CC[C@]5(C)[C@H]6CC[C@]78OC[C@@]9(CC[C@](C)(C=O)C[C@H]97)[C@H](O)C[C@@]8(C)[C@]6(C)CC[C@H]5C4(C)C)[C@@H](OC4OC(CO)[C@@H](O)[C@@H](O)[C@@H]4O)[C@@H]3O)[C@H]2OC2OC[C@@H](O)[C@@H](O)[C@@H]2O)[C@@H](O)[C@@H](O)[C@H]1O (some centres not stated) | -60.5% (active)
N#Cc1c(-c2ccccc2)cc(-c2c[nH]c3ccccc23)nc1-c1c[nH]c2ccccc12 | 104% (inactive)
Cc1cccc2sc(/N=C(\N)C(Cl)(Cl)Cl)nc12 | 103% (inactive)
Brc1cccc(/C=N/Nc2nc(N/N=C/c3cccc(Br)c3)nc(N3CCOCC3)n2)c1 | -10.2% (active)
CCCCOc1ccc(S(=O)(=O)N2CCN(c3nccc(N4CCOCC4)n3)CC2)cc1 | 32.4% (inactive)
CCc1cc2c(cc1Cl)nc1c(=O)[nH]c(=O)nc-1n2CCOCC(C)(C)C | 82% (inactive)
NC(=O)c1ncn2c(=O)n(CCF)nnc12 | 29.6% (inactive)
COc1cc(/C=C/C(=O)c2ccc(C(F)(F)F)cc2)ccc1Oc1nc(NCCO)nc(N2CCOCC2)n1 | 53.4% (inactive)
COc1cc(C(=O)c2cc(C(C)=O)c3cccc(C)n23)cc(OC)c1OC | 10.7% (inactive)
Cc1ccc2c(n1)C(=O)C(Cl)=C(Nc1cccc(C(F)(F)F)c1)C2=O | 32.3% (inactive)
O=C(/C=C/c1ccc(Cl)c(Cl)c1)Nc1ncc(Cc2ccc(Cl)c(Cl)c2)s1 | 48.2% (inactive)
CCC(CC)N1C(=O)/C(=c2\sc3n(c2=O)C2C(NN=3)N(CC)C(=O)N2CC)c2ccccc21 (configuration not stated) | -17.8% (active)
C/C=C/C=C1\C[C@H]2CO[C@H](O2)C1=O | 99.8% (inactive)
CCOC(=O)c1cccc(NC2=C(Cl)C(=O)c3nc(C)ccc3C2=O)c1 | 42% (inactive)
COC(=O)c1ccc(NC2=C(Cl)C(=O)c3nc(C)ccc3C2=O)cc1 | 21.2% (inactive)

Compound | growth
O=C(Nc1ccc(F)cc1)c1cc(-c2ccc(F)cc2F)ccc1O | 0.532% (active)
CCCCCc1ccc(S(=O)(=O)Nc2cccc(-c3csc(NC(=O)CCCCCN4CCN(CCO)CC4)n3)c2)cc1 | 63.4% (inactive)
C#C[C@]1(O)CC[C@H]2[C@@H]3CC=C4c5sc(Nc6cc(OC)ccc6OC)nc5CC[C@]4(C)[C@H]3CC[C@@]21C | -5.2% (active)
C#CCN(C)CCCOc1ccc(NC(=O)CCCCCCCCC(=O)NO)cc1Cl | 28.6% (inactive)
O=C1[C@H]2Cc3c([nH]c4ccccc34)[C@@H](c3c(Cl)cccc3Cl)N2C(=O)CN1C1CCN(Cc2ccccc2)CC1 | 65.7% (inactive)
COc1cc(CNC(=O)Cc2ccccc2[N+](=O)[O-])ccc1OCC(=O)NO | 118% (inactive)
O=c1c2cc(-c3ccc(F)cc3F)ccc2n(Nc2ccccc2)c(=O)n1-c1cccc(C(F)(F)F)c1 | -45.5% (active)
O=C(CCCCCCN1CC(=O)N2[C@@H](c3cccc(Cl)c3)c3[nH]c4ccccc4c3C[C@H]2C1=O)NO | 8.21% (active)
O=C(COc1ccc(/C=C2\C(=O)Nc3ccc(F)cc32)cc1)Nc1ccccc1 | 95.9% (inactive)
Cc1nc(-c2cc3ccccc3oc2=O)ccc1C(=O)/C=C/c1ccccn1 | 32.9% (inactive)
COC(=O)CCCNCCCn1ccc2cc(NCc3cccc(-c4ccccc4)c3C)ccc21 | 16.7% (inactive)
N#Cc1cccc(-c2cc(-c3ccc4c(c3)OCCO4)[nH]n2)c1 | 6.12% (active)
O=C(Nc1ccccc1)Nc1nc2ccc([N+](=O)[O-])cc2s1 | -35.9% (active)
COc1ccc(NC2=CC(=O)C(C)=C(C)C2=O)cc1 | 80.2% (inactive)
c1ccc(C(c2nc3ncncc3[nH]2)N2CSc3nc4ncncc4n3C2)cc1 (configuration not stated) | 39.8% (inactive)
C/C=C/CC(C)C(O)[C@H](NC(=O)[C@@H]1CCCN1C(=O)[C@](C)(CC)NC(=O)CCCCCCCCC)C(=O)N[C@@](C)(CC)C(=O)N[C@@H](CCC(N)=O)C(=O)N[C@H](CCC(N)=O)C(=O)NC(C)(C)C(=O)NC(C)(C)C(=O)N[C@@H](CCC(N)=O)C(=O)N[C@H](CC(C)C)C(=O)N[C@H](CO)CC(C)C (some centres not stated) | 52.5% (inactive) and -38.8% (active)
